Bioassay records as filed in PubChem BioAssay.
The list is not random: actives were taken first. Their share in the collection is about 1.5%.
PrPC TRFRET: inhibitors of human cell surface prion protein PrPC; inhibition, % at 13.8 µM; 0.43% of 370,000 active; TR-FRET read-out; P04156; in the data active = inhibition above about 24%; also: 0% = median of the test wells and 100% = reference compound wells
Vc quorum ag-1: induces V. cholerae light production without autoinducers; V. cholerae BH1578 lux reporter, luminescence, 6 h; activation, % at 18.7 µM; 0.16% of 350,000 active; in the data active = activation mostly above about 9.7%, no sharp cut-off
TcdB inh: inhibitors of Clostridioides difficile toxin B glycohydrolase | P18177 | TcdB glycohydrolase enzymatic assay, plate reader | 0.24% of 350,000 active | AID 652162 | inhibition, % at 9.99 µM; in the data active = inhibition above about 10%
VHR inh abs: DUSP3 (human) phosphatase inhibition | P51452 | recombinant VHR phosphatase, pNPP absorbance | inhibition, % at 13.3 µM | 0.52% of 290,000 active | AID 1654; in the data active = inhibition above about 50%
Target sequence (P51452 whole entry, looked up): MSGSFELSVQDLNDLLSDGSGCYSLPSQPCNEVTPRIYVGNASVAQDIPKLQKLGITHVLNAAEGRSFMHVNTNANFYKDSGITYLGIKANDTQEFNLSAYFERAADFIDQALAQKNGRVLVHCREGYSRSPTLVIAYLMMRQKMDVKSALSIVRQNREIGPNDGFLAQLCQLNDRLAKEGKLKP
SSB-PriA inh: blocks PriA binding to SSB C-terminal tail; AlphaScreen SSBct-PriA binding, biotinylated peptide; inhibition, % at 33 µM; 0.6% of 430,000 active; in the data active = inhibition mostly above about 37%, no sharp cut-off; inactive = mostly below about 20%;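 also: plate controls were negative control peptide for no effect and reference peptide for full effect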
CCHF vOTU inh-1: blocks the CCHF virus ovarian tumor domain protease. 0.55% of 370,000 active. CCHFV vOTU protease, Pep-AMC fluorescence. AID 651958. inhibition, % at 11.5 µM; also: 0% = vehicle wells with enzyme and 100% = no enzyme wells
Vc quorum ag-2: quorum light induction in BH1578 reporter strain | shares compounds with Vc quorum ag-1 | AID 602243 | V. cholerae BH1578 lux reporter, luminescence, 6 h | 620 tested, under 10 active | activation, % at 50 µM; call rule not given here
CCHF vOTU inh-2: CCHFV vOTU protease inhibition, confirmation; shares compounds with CCHF vOTU inh-1; Recombinant CCHFV vOTU, Pep-AMC fluorescence; inhibition, % at 11.5 µM; 17% of 1,900 active; AID 686976
* hit, by the source's call; i = inactive; / = no result shown. Rule as the data show it, unless noted: active = inhibition above about 30%; inactive = the rest.

SMILES	PrPC TRFRET	Vc quorum ag-1	TcdB inh	VHR inh abs	SSB-PriA inh	CCHF vOTU inh-1	others
COc1ccc(N2CCN(CC(=O)Nc3c(C)cc(C)cc3C)CC2)cc1	0	12	/	4	-10	-1	Vc quorum ag-2=0
COc1ccccc1CCn1cnc(-c2ccccc2)c1CC(C)C	18	/	2	/	/	45*	CCHF vOTU inh-2=18
CCCn1c(O)c(N=NC(=O)CNC(=O)Cc2ccc(OC)cc2)c2ccccc21	-35	439*	4	1	-2	32*	CCHF vOTU inh-2=-4
O=C(NC1CCCCC1)C(=O)c1c[nH]c2ccccc12	3	474*	2	0	-6	14	Vc quorum ag-2=i
COc1cccc(NC(=O)c2nc(SC)ncc2Cl)c1	0	0	-1	22	-12	10
Cc1ccc(OCCNC(=O)c2ccc(C)o2)cc1	-5	59*	0	/	1	25	Vc quorum ag-2=105
COC(=O)c1cc(C)nc2c1C(=O)C(=O)C=C2N1CCOCC1	-16	0	-3	54*	-5	107*	CCHF vOTU inh-2=109*
O=C(CSCc1ccccc1)Nc1nc(-c2ccc3c(c2)OCCO3)cs1	/	/	/	/	-7	/
O=c1oc2ccccc2c(Nc2cc3ccccc3cc2O)c1[N+](=O)[O-]	2	-1	3	-7	23	30*	CCHF vOTU inh-2=-10
O=C(Cn1cc(S(=O)(=O)Cc2ccccc2Cl)c2ccccc21)NCc1ccccc1	/	/	/	/	-5	/
Cc1cc(NC(=O)CSc2ccc(NC(=O)c3cccs3)nn2)no1	/	/	/	/	-2	/
Cc1cccc(-c2nc3n(n2)C(c2cccc(C)c2)C2=C(CC(C)(C)CC2=O)N3)c1 (centres undefined)	/	/	/	/	-4	/
Brc1ccc(C2=Nn3c(nnc3-c3n[nH]c4c3CCC4)SC2)cc1	5	25*	/	-1	-8	9	Vc quorum ag-2=0
Cc1nc2ccc(C(=O)OCC(=O)N(C)c3ccccc3)cc2nc1C	0	14	0	/	-4	-7	Vc quorum ag-2=0
CC(=O)Nc1ccc(/C=N/NC(=S)NC(C)C)cc1	-14	-1	1	10	/	36*	CCHF vOTU inh-2=3
CCc1nc(-c2ccc(N3CCN(C(=O)c4cnn(-c5ccccc5)c4C)CC3)nc2)no1	/	/	/	/	-8	/
Cc1nnc(NC(=O)c2ccc(S(=O)(=O)NCc3ccco3)o2)s1	/	/	/	/	1	/
Cc1c(C)c2c(C)nn(-c3ccccc3)c2[nH]c1=O	0	i	/	38	-6	-3
CC(CC(=O)OCC(=O)NCc1ccc(Cl)cc1)c1ccccc1 (centres undefined)	4	i	0	/	-20	33*	CCHF vOTU inh-2=-10
CCN1CCCC1CNC(=O)c1cc(OC)c(OC)c(OC)c1 (centres undefined)	-2	3	/	24	9	0	Vc quorum ag-2=1
Cc1nc(-c2ccc(S(=O)(=O)NCc3cncc(-c4cccs4)c3)cc2)co1	/	/	/	/	0	/
CSc1nc2ccc3nc(NC(=O)c4cccc(N5C(=O)CCC5=O)c4)sc3c2s1	/	/	/	/	-10	/
CCCN(CC(=O)Nc1ccccc1OC)C(=O)c1ccc2[nH]c3c(c2c1)CC(C)CC3 (centres undefined)	4	2	0	/	-9	38*	CCHF vOTU inh-2=10
CCc1ccc(OCCNC(=O)c2cccs2)cc1	0	/	/	11	-12	12	Vc quorum ag-2=i
COc1cc(C2N(c3ccccn3)C(=O)C3CCCN32)cc(OC)c1OC (centres undefined)	6	26*	/	22	4	6	Vc quorum ag-2=0
SMILES	PrPC TRFRET	Vc quorum ag-1	TcdB inh	VHR inh abs	SSB-PriA inh	CCHF vOTU inh-1	others
COc1ccc(-n2ccnc2SCC(=O)Nc2ccccc2)cc1	4	i	/	15	27	13
CCOC(=O)Cc1csc(NC(=O)COc2cccc3ccccc23)n1	/	/	/	/	-5	/
O=C(NNC(=O)c1ccc(NC(=O)c2ccccc2)cc1)c1ccc(F)cc1	-3	-1	-1	27	-21	22
O=C(C1=C(O)C(=O)N(CCN2CCOCC2)C1c1cccc([N+](=O)[O-])c1)c1cc2ccccc2o1 (centres undefined)	4	-5	-5	/	/	5
Cc1ccccc1NC(=O)Cc1nc(COC(=O)c2ccccn2)cs1	1	14	1	/	0	-2	Vc quorum ag-2=0
O=C(O)c1cccc(Nc2ncnc3c2cnn3-c2ccccc2)c1	2	17*	/	-16	-8	8	Vc quorum ag-2=0
CCOC(=O)c1c(NC(=O)COc2ccccc2OCC)sc2c1CC(C)(C)NC2(C)C	/	i	/	/	-4	/
CCCCC1CCC(C(=O)Nc2cccc(-c3ccc4nncn4n3)c2)CC1 (centres undefined)	/	/	/	/	-4	/
O=C(NCCN1CCOCC1)C(=O)NCC1CCN(Cc2ccccc2)CC1	/	/	/	/	-2	/
COCCNC(=S)Nc1ccc2nsnc2c1	-15	0	/	0	-9	100*	CCHF vOTU inh-2=-15
CCc1nnc(N/N=C/c2ccc(O)c(OC)c2)n1N	1	-1	4	0	/	77*	CCHF vOTU inh-2=-2
CC(C)N(CC#CCNC(=O)Nc1ccc(F)cc1)C(C)C	/	/	/	/	-3	/
Cc1cc(Br)cn2c(Cc3ccccc3C(F)(F)F)c(-c3ccccc3)nc12	3	/	2	/	/	3
COc1ccc(C(CNC(=O)c2ccc(-c3cccc(C(F)(F)F)c3)o2)N2CCOCC2)cc1 (centres undefined)	0	14	1	/	-2	2	Vc quorum ag-2=0
CCOCCCn1c(N)c(C(=O)Nc2sc3c(c2C(=O)OC)CCCC3)c2nc3ccccc3nc21	-12	i	/	10	7	31*	CCHF vOTU inh-2=-5
O=C(CSc1nnc(NC(=O)C2CC(=O)N(c3ccc(F)cc3)C2)s1)Nc1ccc([N+](=O)[O-])cc1 (centres undefined)	/	/	/	/	-14	/
O=C(CSc1n[nH]c(=O)n1C1CC1)Nc1ccc(Cl)cc1Cl	5	-3	1	/	-10	3
CC(=NNc1nc2ccccc2[nH]1)c1ccc(C)o1	/	/	/	/	27	/
O=C(Nc1nnc(-c2ccno2)o1)C1COc2ccccc2O1 (centres undefined)	/	/	/	/	21	/
c1ccc(C2=Nn3c(Cn4nnc5ccccc54)nnc3SC2)cc1	-6	i	3	28	-7	-13
COC(=O)COc1ccc(NC(=O)Cn2nc(-c3ccccc3)c3ccccc3c2=O)cc1	0	0	2	7	-9	-1
O=C(Nc1ccc(OC(F)(F)F)cc1)N1CCN(c2ccc(-c3ccco3)nn2)CC1	/	/	/	/	-13	/
COC(=O)[C@]12C[C@H](CC(=O)NCc3ccccc3)C(=O)N(Cc3ccco3)C1=C[C@H](C(C)C)O[C@@H]2C1CC1	-4	/	/	/	/	11
O=C(NCCn1nc(C2CC2)n(-c2ccccc2)c1=O)c1c(F)cccc1Cl	/	/	/	/	-5	/
O=C(CN1C(=O)/C(=C/c2ccco2)SC1=S)Nc1ccc(C(=O)O)c(O)c1	-6	i	-2	15	11	36*	CCHF vOTU inh-2=22
O=C(Nc1ccc(N2CCOCC2)c2nonc12)C1CCCC1	-22	-3	/	5	-5	9
O=C(NC1=C(Nc2ccc(F)cc2)C(=O)c2ccccc2C1=O)c1ccc(Cl)cc1	-9	0	/	-8	9	35*	CCHF vOTU inh-2=58*
O=C(CSc1nnc(NC(=O)c2ccc3ccccc3c2)s1)c1ccccc1	/	/	/	/	-4	/
